This is an account of results in paper PMC12820563, “FoxP3 forms a head-to-head dimer in vivo and stabilizes its multimerization on adjacent microsatellites”.

Whole data set: some 16,000 sequences, median “rpm ratio (pull-down/input)” near 0.94, cut for the highest 2% near 1.7. The sample as a whole holds a higher share of the highest values than the screen did.

The experiment deals with T1, MBP-FoxP1dN (Mus musculus, UniProt P58462 326-579).
T1 sequence: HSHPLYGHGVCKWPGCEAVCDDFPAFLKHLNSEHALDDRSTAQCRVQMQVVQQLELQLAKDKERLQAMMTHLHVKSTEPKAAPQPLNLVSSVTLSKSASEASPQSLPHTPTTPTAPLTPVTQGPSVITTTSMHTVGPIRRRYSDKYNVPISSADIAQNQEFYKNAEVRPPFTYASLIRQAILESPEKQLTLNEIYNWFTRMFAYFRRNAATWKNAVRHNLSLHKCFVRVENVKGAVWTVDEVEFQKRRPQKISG
Put plainly: PD-seq (MBP pull-down with sequencing); 20 mM Tris-HCl pH 7.5, 100 mM NaCl, 1.5 mM MgCl2, 0.4 uM protein, 0.1 uM dsDNA library, 30 min, room temperature, amylose pull-down; high values mean tight binding. As to conditions: protein: recombinant; tags: His6-MBP; chain copies: 2; dsDNA, one strand shown. Summed up: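 Binding is given as reads-per-million enrichment, pull-down over input, with replicates pooled. The bait was an N-terminus-lacking mouse FoxP3 or FoxP1 fragment with a His6-MBP tag, expressed in E. coli and used at 0.4 µM with 0.1 µM Klenow-filled degenerate double-stranded DNA library for 30 min at room temperature in Tris pH 7.5 buffer with NaCl and MgCl2. Amylose resin pull-down with three washes was followed by proteinase K release, PCR barcoding and Illumina sequencing.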
“GATGATTGTTCTCCCAGCTGATGAATTTTATTTCTCGAGTAAACAAATTTTCCTAATCTTTCTGTTCAAGCGCCATCTAC”: the binding signal is 1.16 RPM ratio (pull-down/input).
The same measure for “GATGATTGTTCTCCCAGCTGATGAATTTGCGATATCGAGTAAACAAATTTTCCTAATCTTTCTGTTCAAGCGCCATCTAC”: 1.19 RPM ratio (pull-down/input); for “GATGATTGTTCTCCCAGCTGATGAATTTTTTTGATCGAGTAAACAAATTTTCCTAATCTTTCTGTTCAAGCGCCATCTAC”: 0.955 RPM ratio (pull-down/input).
The same measure for “GATGATTGTTCTCCCAGCTGATGAATTCTCAGGGTCGAGTAAACAAATTTTCCTAATCTTTCTGTTCAAGCGCCATCTAC”: 0.745 RPM ratio (pull-down/input); for “GATGATTGTTCTCCCAGCTGATGAATTTACCCTCTCGAGTAAACAAATTTTCCTAATCTTTCTGTTCAAGCGCCATCTAC”: 1.06 RPM ratio (pull-down/input).
Turning to “GATGATTGTTCTCCCAGCTGATGAATTTACGATCTCGAGTAAACAAATTTTCCTAATCTTTCTGTTCAAGCGCCATCTAC”, the binding signal was 1.15 RPM ratio (pull-down/input).
Turning to “GATGATTGTTCTCCCAGCTGATGAATTAGGCTTGTCGAGTAAACAAATTTTCCTAATCTTTCTGTTCAAGCGCCATCTAC”, the binding signal was 0.93 RPM ratio (pull-down/input).
With “GATGATTGTTCTCCCAGCTGATGAATTTTATACATCGAGTAAACAAATTTTCCTAATCTTTCTGTTCAAGCGCCATCTAC” the figure was 1.09 RPM ratio (pull-down/input).
The same measure for “GATGATTGTTCTCCCAGCTGATGAATTTGTATTTTCGAGTAAACAAATTTTCCTAATCTTTCTGTTCAAGCGCCATCTAC”: 2.62 RPM ratio (pull-down/input).
With “GATGATTGTTCTCCCAGCTGATGAATTGATTCACTCGAGTAAACAAATTTTCCTAATCTTTCTGTTCAAGCGCCATCTAC” the figure was 1.03 RPM ratio (pull-down/input).
With “GATGATTGTTCTCCCAGCTGATGAATTGGACAAATCGAGTAAACAAATTTTCCTAATCTTTCTGTTCAAGCGCCATCTAC”, the binding signal is 1.05 RPM ratio (pull-down/input).
Turning to “GATGATTGTTCTCCCAGCTGATGAATTACATAAATCGAGTAAACAAATTTTCCTAATCTTTCTGTTCAAGCGCCATCTAC”, the binding signal was 1.64 RPM ratio (pull-down/input).
The same measure for “GATGATTGTTCTCCCAGCTGATGAATTCATAAACTCGAGTAAACAAATTTTCCTAATCTTTCTGTTCAAGCGCCATCTAC”: 1.07 RPM ratio (pull-down/input).
The same measure for “GATGATTGTTCTCCCAGCTGATGAATTTGTTATTTCGAGTAAACAAATTTTCCTAATCTTTCTGTTCAAGCGCCATCTAC”: 2.17 RPM ratio (pull-down/input).
With “GATGATTGTTCTCCCAGCTGATGAATTCTTATTGTCGAGTAAACAAATTTTCCTAATCTTTCTGTTCAAGCGCCATCTAC” the figure was 2.49 RPM ratio (pull-down/input); with “GATGATTGTTCTCCCAGCTGATGAATTGTAGTGCTCGAGTAAACAAATTTTCCTAATCTTTCTGTTCAAGCGCCATCTAC”, 1.04 RPM ratio (pull-down/input); with “GATGATTGTTCTCCCAGCTGATGAATTGGTGTTATCGAGTAAACAAATTTTCCTAATCTTTCTGTTCAAGCGCCATCTAC”, 1.9 RPM ratio (pull-down/input).
On to “GATGATTGTTCTCCCAGCTGATGAATTAAGGACATCGAGTAAACAAATTTTCCTAATCTTTCTGTTCAAGCGCCATCTAC”, for which the binding signal was 1.06 RPM ratio (pull-down/input).
On to “GATGATTGTTCTCCCAGCTGATGAATTACAAAAATCGAGTAAACAAATTTTCCTAATCTTTCTGTTCAAGCGCCATCTAC”, for which the binding signal is 1.59 RPM ratio (pull-down/input).
With “GATGATTGTTCTCCCAGCTGATGAATTACCGGGCTCGAGTAAACAAATTTTCCTAATCTTTCTGTTCAAGCGCCATCTAC” the figure was 0.841 RPM ratio (pull-down/input); with “GATGATTGTTCTCCCAGCTGATGAATTTGTTATATCGAGTAAACAAATTTTCCTAATCTTTCTGTTCAAGCGCCATCTAC”, 1.5 RPM ratio (pull-down/input); with “GATGATTGTTCTCCCAGCTGATGAATTTTTTGTGTCGAGTAAACAAATTTTCCTAATCTTTCTGTTCAAGCGCCATCTAC”, 1.12 RPM ratio (pull-down/input).
The same measure for “GATGATTGTTCTCCCAGCTGATGAATTAGTGTTATCGAGTAAACAAATTTTCCTAATCTTTCTGTTCAAGCGCCATCTAC”: 1.8 RPM ratio (pull-down/input); for “GATGATTGTTCTCCCAGCTGATGAATTGTTTGTATCGAGTAAACAAATTTTCCTAATCTTTCTGTTCAAGCGCCATCTAC”: 2.64 RPM ratio (pull-down/input); for “GATGATTGTTCTCCCAGCTGATGAATTAAAGCAATCGAGTAAACAAATTTTCCTAATCTTTCTGTTCAAGCGCCATCTAC”: 1.32 RPM ratio (pull-down/input).
Take “GATGATTGTTCTCCCAGCTGATGAATTCCAAGTATCGAGTAAACAAATTTTCCTAATCTTTCTGTTCAAGCGCCATCTAC”: the binding signal is 0.949 RPM ratio (pull-down/input).
The same measure for “GATGATTGTTCTCCCAGCTGATGAATTAAACAGATCGAGTAAACAAATTTTCCTAATCTTTCTGTTCAAGCGCCATCTAC”: 1.27 RPM ratio (pull-down/input).
The same measure for “GATGATTGTTCTCCCAGCTGATGAATTATGACCTTCGAGTAAACAAATTTTCCTAATCTTTCTGTTCAAGCGCCATCTAC”: 0.925 RPM ratio (pull-down/input); for “GATGATTGTTCTCCCAGCTGATGAATTCCCTGATTCGAGTAAACAAATTTTCCTAATCTTTCTGTTCAAGCGCCATCTAC”: 0.807 RPM ratio (pull-down/input); for “GATGATTGTTCTCCCAGCTGATGAATTCCCCAGGTCGAGTAAACAAATTTTCCTAATCTTTCTGTTCAAGCGCCATCTAC”: 0.743 RPM ratio (pull-down/input).
The same measure for “GATGATTGTTCTCCCAGCTGATGAATTCTACCCCTCGAGTAAACAAATTTTCCTAATCTTTCTGTTCAAGCGCCATCTAC”: 0.797 RPM ratio (pull-down/input); for “GATGATTGTTCTCCCAGCTGATGAATTTCTCTAGTCGAGTAAACAAATTTTCCTAATCTTTCTGTTCAAGCGCCATCTAC”: 0.844 RPM ratio (pull-down/input).
Regarding “GATGATTGTTCTCCCAGCTGATGAATTCTTTTGCTCGAGTAAACAAATTTTCCTAATCTTTCTGTTCAAGCGCCATCTAC”, the binding signal was 0.898 RPM ratio (pull-down/input).
